Four molecules from PubChem BioAssay AID602310 (National Center for Advancing Translational Sciences (NCATS), 2012) can be followed below.

The structures appear in SMILES notation. Hit rate of the full screen: of about 410,000 compounds, about 310 (0.076%) were called active. A call without a number means that no potency is given here. About 2% were inconclusive and are not listed. This is one part of a sample in which actives are shown more often than they occur. The call rests on the fitted dose curve; in most records, active means well fitted curve in the direction sought with a large enough effect; inconclusive means small, poorly fitted or top-dose-only effect; inactive means flat fitted curve, though single readings scatter.
Potency means the concentration at half of the fitted maximal effect.

This test deals with DNA dC->dU-editing enzyme APOBEC-3G (Homo sapiens) (UniProt Q9HC16). The test can be described thus: qHTS for Inhibitors of Vif-A3G Interactions: qHTS. Further: nearly all actives have a fitted effect of over 60% in size. As to conditions: HeLa A3G-eYFP + Vif (tagged APOBEC3G with the HIV-1 protein that degrades it), YFP fluorescence, overnight; series mostly up to 46.1 µM. An excerpt: The recent discovery and characterization of host restriction factors, which provide a potent defense to invading retroviruses, has provided new targets for antiviral drug development. APOBEC3G (A3G) and APOBEC3F (A3F) are potent cytidine deaminases that block HIV-1 replication; HIV-1 expresses the Vif protein, which counteracts A3G and A3F by binding to them and inducing their proteasomal degradation. The Vif-A3G and Vif-A3F interactions provide two potential targets for development of small molecules which can interfere with the ability of Vif to degrade A3G or A3F. […] To identify inhibitors that can interfere with Vif mediated degradation of A3G and A3F, we have developed Hela cell lines that stably express A3G or A3F tagged with eYFP at the C-terminal end (A3G-eYFP or A3F-eYFP, respectively) and Vif. In the absence of an inhibitor, Vif induces degradation of A3G-eYFP and A3F-eYFP, and the cells are not fluorescent. In the presence of an inhibitor, it is expected that Vif will be unable to degrade A3G-eYFP and/or A3F-eYFP, resulting in an increase in yellow fluorescence. In this assays Vif A3G was screened against the Molecular Library Small Molecule Repository (MLSMR). NIH Chemical Genomics Center [NCGC] NIH Molecular Libraries Probe Centers Network [MLPCN] MLPCN Grant: MH093245 Assay Submitter (PI): Vinay Pathak, National Cancer Institute
Chain of DNA dC->dU-editing enzyme APOBEC-3G (Homo sapiens) (Q9HC16 whole entry, looked up): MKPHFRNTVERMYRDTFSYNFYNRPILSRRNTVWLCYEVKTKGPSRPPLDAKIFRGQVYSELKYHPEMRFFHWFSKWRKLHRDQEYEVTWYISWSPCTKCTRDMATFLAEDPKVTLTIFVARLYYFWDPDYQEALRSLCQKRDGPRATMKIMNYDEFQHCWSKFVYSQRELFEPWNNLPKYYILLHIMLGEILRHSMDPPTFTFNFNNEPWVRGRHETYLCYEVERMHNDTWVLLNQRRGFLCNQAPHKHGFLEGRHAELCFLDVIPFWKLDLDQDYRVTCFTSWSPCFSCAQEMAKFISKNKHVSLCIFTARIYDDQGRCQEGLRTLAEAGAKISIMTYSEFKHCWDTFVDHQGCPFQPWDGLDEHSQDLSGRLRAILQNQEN
5 uL of 700 cells/well of A3G-YFP cells are dispensed into black, clear bottom plates. The plates are incubated overnight at 37 deg C. 23 nL of compounds are added by pintool. The plates are incubated overnight at 37 deg C and then read on the TTP Acumen (Ex 488/ Em 500-530).
On the technique in general: In qHTS, concentration-response curves come from the screen itself.
For `CC/C(=N\NC(=O)c1ccccc1O)c1c(O)n(Cc2ccccc2)c(=O)[nH]c1=O`, the Potency was 10 µM (active).

Regarding `CCC(=NCCc1ccccc1)c1c(O)n(C2CCCCC2)c(=O)[nH]c1=O`, the Potency entry was “inactive”.

Take `ClCCN(CCCl)c1ccc(C=Nc2ccc(/C=C/c3ccnc4ccccc34)cc2)cc1`: the Potency result is “inactive”.

In the case of `O=c1[nH]c(=O)n(Cc2ccccc2)c(O)c1/C=N/Nc1c(F)c(F)c(F)c(F)c1F`, the Potency result is “inactive”.
